In PubChem BioAssay (EPA / NIEHS) one finds AC50 and outcome data, which are given here for three molecules.

Each structure is given as a SMILES string. Where “and” joins values, the source holds several entries; their conditions need not be identical. Equal entries are not always repeated. Results filed as inconclusive are left out. The source holds several records for some structures; these can differ, active in one and inactive in another. Calls of active or inactive are those of the source. Rule for the calls, unless noted: active = hit-call score of the fitted dose curve at least 0.9, where 1 is the maximum; inconclusive = response in the unintended direction; inactive = score below 0.9.

Test [1] concerns the target chicken Estrogen Receptor (ERa), ESR1 (gene 396099) (UniProt P06212). The experiment in a line: ATG_chERa_XSP2: Attagene TRANS-FACTORIAL Multi-Species (XSP2) HepG2 Assay for chicken Estrogen Receptor (ERa) (AID 2283817).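 Note: actives raise reporter signal above DMSO so AC50 reflects ER activation.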 The method, boiled down: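 Transiently transfected HepG2 cells expressing chimeric chicken ERa-GAL4 reporter units, dosed 24 h with 3 nM 6-alpha-fluorotestosterone and 1.5 nM norgestrel present. Reporter mRNA measured by RT-PCR and capillary electrophoresis; gain-of-signal fitted relative to DMSO.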

In test [2] the test system is zebrafish Estrogen Receptor (ER2a), gene 317734. The experiment in a line: ATG_zfER2a_XSP2: Attagene TRANS-FACTORIAL Multi-Species (XSP2) HepG2 Assay for zebrafish Estrogen Receptor (ER2a) (AID 2283818).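 Note: hits raise reporter mRNA so AC50 reflects activation of zebrafish ER2a.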 In outline: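 HepG2 cells transiently transfected with GAL4-UAS reporter units and chimeric zebrafish ER2a-Gal4, exposed 24 h; medium contains 3 nM 6-alpha-fluorotestosterone and 1.5 nM norgestrel. Reporter mRNA quantified by RT-PCR, HpaI digestion, capillary electrophoresis; gain versus DMSO.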

For test [3], the system named is chicken Androgen Receptor (AR), gene 422165. In words: ATG_chAR_XSP2: Attagene TRANS-FACTORIAL Multi-Species (XSP2) HepG2 Assay for chicken Androgen Receptor (AR) (AID 2283819).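 Note: hits raise reporter mRNA above DMSO so potency is for activation.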 In outline: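 HepG2 cells transiently transfected with chicken AR–GAL4 chimeric reporter constructs, stimulated with 3 nM 6-alpha-fluorotestosterone plus 1.5 nM norgestrel, dosed 24 h. Reporter mRNA quantified by RT-PCR and capillary electrophoresis; gain of signal fitted versus DMSO.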

For test [4], the system named is frog Estrogen Receptor (ER), gene 398734. In words: ATG_frER1_XSP2: Attagene TRANS-FACTORIAL Multi-Species (XSP2) HepG2 Assay for frog Estrogen Receptor (ER) (AID 2283821).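 Note: hits raise reporter mRNA above DMSO baseline so potency means agonist or activator.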 The method, boiled down:
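HepG2 cells transiently transfected with GAL4-UAS reporter units expressing a chimeric frog ER-Gal4 protein; 24 h exposure. Reporter mRNA quantified by RT-PCR, fluorescent labelling and capillary electrophoresis; gain of signal fitted against DMSO baseline.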

In test [5] the test system is zebrafish Estrogen Receptor (ER2b), gene 317733. In words: ATG_zfER2b_XSP2: Attagene TRANS-FACTORIAL Multi-Species (XSP2) HepG2 Assay for zebrafish Estrogen Receptor (ER2b) (AID 2283823).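 Note: fitted upward as reporter gain over DMSO so potency reflects activation.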 The method, boiled down:
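Transfect HepG2 with GAL4-UAS reporter constructs; dose chemicals, 24 h; isolate RNA, RT-PCR, FAM-label, HpaI digest; capillary electrophoresis. Gain-of-signal vs DMSO.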

Test [6] has as its system frog Estrogen Receptor (ER2), gene 100174814. The experiment in a line: ATG_frER2_XSP2: Attagene TRANS-FACTORIAL Multi-Species (XSP2) HepG2 Assay for frog Estrogen Receptor (ER2) (AID 2283828). In outline: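 HepG2 cells transiently transfected with multiplexed GAL4-UAS reporter units expressing chimeric frog ER2–Gal4 protein; reporter mRNA measured 24 h after chemical dosing by RT-PCR, fluorescent labeling and capillary electrophoresis. Gain-of-signal fitted relative to DMSO baseline.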

Test [7] concerns the target Peroxisome proliferator-activated receptor gamma (Homo sapiens) (UniProt P37231). The experiment in a line: ATG_hPPARg_XSP2: Attagene TRANS-FACTORIAL Multi-Species (XSP2) HepG2 Assay for human Peroxisome Proliferator-activated Receptor gamma (PPARg) (AID 2283829).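 Note: actives raise reporter mRNA above DMSO so AC50 reflects PPARg activation.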 In outline:
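Transient MRTU transfection, HepG2; TRANS format (exogenous NR-Gal4 chimeras). 24 h chemical exposure with 3 nM 6-alpha-fluorotestosterone and 1.5 nM norgestrel present. Readout: reporter mRNA via RT-PCR/CE fluorescence, up-direction vs DMSO.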

Test [8] addresses mouse Peroxisome Proliferator-activated Receptor gamma (PPARg), Pparg (gene 19016) (UniProt P37238). The experiment in a line: ATG_mPPARg_XSP2: Attagene TRANS-FACTORIAL Multi-Species (XSP2) HepG2 Assay for mouse Peroxisome Proliferator-activated Receptor gamma (PPARg) (AID 2283830).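 Note: hits are gains in reporter mRNA above DMSO so AC50 marks activation.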 The method, boiled down:
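HepG2 cells transiently transfected with GAL4-UAS reporter units for chimeric NR-Gal4 proteins including mouse PPARg, exposed 24 h; medium contained 3 nM 6-alpha-fluorotestosterone and 1.5 nM norgestrel. Reporter mRNA quantified by RT-PCR, HpaI digestion and capillary electrophoresis, vs DMSO.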

The target of test [9] is Nuclear receptor subfamily 1 group I member 2 (Mus musculus) (UniProt O54915). The experiment in a line: ATG_mPXR_XSP2: Attagene TRANS-FACTORIAL Multi-Species (XSP1) HepG2 Assay for mouse Pregnane X Receptor (PXR) (AID 2283831). The method, boiled down:
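Transient HepG2 transfection, multiplexed GAL4-UAS reporters, NR-GAL4 chimeras. 24 h compound exposure. Readout: reporter mRNA, RT-PCR, fluorescent capillary electrophoresis; positive direction vs DMSO baseline.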

The target in test [10] is zebrafish Thyroid Hormone Receptor alpha (TRa), thraa (gene 30670) (UniProt Q98867). The experiment in a line: ATG_zfTRa_XSP2: Attagene TRANS-FACTORIAL Multi-Species (XSP1) HepG2 Assay for zebrafish Thyroid Hormone Receptor alpha (TRa) (AID 2283832).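 Note: actives raise zebrafish TRa-Gal4 reporter transcript above DMSO baseline.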 In outline: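 HepG2 cells transiently transfected with multiplexed GAL4-UAS reporter units expressing chimeric NR-Gal4 proteins; 24 h after dosing, reporter mRNA measured by RT-PCR, FAM labelling, HpaI digestion and capillary electrophoresis; gain of signal versus DMSO baseline.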

The test system of test [11] is zebrafish Peroxisome Proliferator-activated Receptor gamma (PPARg), gene 557037. The experiment in a line: ATG_zfPPARg_XSP2: Attagene TRANS-FACTORIAL Multi-Species (XSP2) HepG2 Assay for zebrafish Peroxisome Proliferator-activated Receptor gamma (PPARg) (AID 2283833).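 Note: actives increase reporter signal over DMSO so AC50 reflects activation.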 In outline: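 Transfect HepG2 with multiplexed GAL4-UAS reporter constructs; dose chemical 24 h; isolate RNA, reverse-transcribe, PCR-amplify, label and digest reporter products; resolve by capillary electrophoresis. Activity taken as increase over DMSO.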

The subject of test [12] is turtle Thyroid Hormone Receptor, alpha (TRa), gene 101949057. The experiment in a line: ATG_trTRa_XSP2: Attagene TRANS-FACTORIAL Multi-Species (XSP1) HepG2 Assay for turtle Thyroid Hormone Receptor, alpha (TRa) (AID 2283834).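 Note: hits raise reporter mRNA over the DMSO baseline so AC50 marks activators.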 The method, boiled down: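 Readout: reporter mRNA induction, fluorescence after RT-PCR, HpaI digestion and capillary electrophoresis. Transiently transfected HepG2, exogenous NR-Gal4 chimera driving GAL4-UAS reporter, 24 h compound exposure. Activity fitted upward relative to DMSO baseline.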

Test [13] is described as follows: ATG_M_61_XSP2: Attagene TRANS-FACTORIAL Multi-Species (XSP2) HepG2 Assay for M61 Transcription Factor (Internal Marker) (AID 2283835; active = hit-call score of the fitted dose curve at least 0.9, where 1 is the maximum; inactive = score below 0.9;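 note: active means a rise in signal above the DMSO baseline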). The method, boiled down:
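HepG2 cells transiently transfected with multiple GAL4-UAS reporter units; reporter mRNA measured 24 h after dosing by RT-PCR, fluorescent labelling and capillary electrophoresis. Medium contained 3 nM 6-alpha-fluorotestosterone and 1.5 nM norgestrel; internal marker, DMSO baseline.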

For test [14], the target named is zebrafish Thyroid Hormone Receptor beta (TRb), thrb (gene 30607) (UniProt Q9PVE4). In words: ATG_zfTRb_XSP2: Attagene TRANS-FACTORIAL Multi-Species (XSP1) HepG2 Assay for zebrafish Thyroid Hormone Receptor beta (TRb) (AID 2283836). The method, boiled down: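 HepG2 cells transiently transfected with multiplexed GAL4-UAS reporter units expressing chimeric NR-Gal4 proteins; read 24 h after dosing. Reporter mRNA quantified by RT-PCR, 6-FAM labelling, HpaI digest and capillary electrophoresis; gain of signal fitted relative to DMSO.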

The nature of test [15]: ATG_M_19_XSP2: Attagene TRANS-FACTORIAL Multi-Species (XSP2) HepG2 Assay for M32 Transcription Factor (Internal Marker) (AID 2283822). In outline:
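Internal background marker in a multi-species nuclear receptor TRANS panel: transfected HepG2 cells exposed 24 h, with 3 nM 6-alpha-fluorotestosterone and 1.5 nM norgestrel present. Readout is RT-PCR of reporter transcripts resolved by capillary electrophoresis, gain-of-signal versus DMSO.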

Test [16] has as its system zebrafish Androgen Receptor (AR), gene 100005148. In words: ATG_zfAR_XSP2: Attagene TRANS-FACTORIAL Multi-Species (XSP2) HepG2 Assay for zebrafish Androgen Receptor (AR) (AID 2283825).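 Note: hits raise reporter mRNA above DMSO so AC50 reflects agonist-type gain.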 The method, boiled down: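 Zebrafish AR–GAL4 chimera transiently expressed with GAL4-UAS reporter in HepG2 cells, co-stimulated with 3 nM 6-alpha-fluorotestosterone and 1.5 nM norgestrel; 24 h dosing, reporter mRNA read by RT-PCR/capillary electrophoresis versus DMSO.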

The target of test [17] is Estrogen receptor (Homo sapiens) (UniProt P03372). The experiment in a line: ATG_hERa_XSP2: Attagene TRANS-FACTORIAL Multi-Species (XSP2) HepG2 Assay for human Estrogen Receptor (ERa) (AID 2283827). In outline:
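HepG2 cells transiently transfected with multiplexed GAL4-UAS reporters driven by chimeric receptor-Gal4 proteins, dosed 24 h with 3 nM 6-alpha-fluorotestosterone and 1.5 nM norgestrel present. Reporter mRNA by RT-PCR and capillary electrophoresis; gain-of-signal fit versus DMSO.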

Chain of zebrafish Thyroid Hormone Receptor alpha (TRa), thraa (gene 30670) (Q98867 whole entry, looked up, the tested form may be a part): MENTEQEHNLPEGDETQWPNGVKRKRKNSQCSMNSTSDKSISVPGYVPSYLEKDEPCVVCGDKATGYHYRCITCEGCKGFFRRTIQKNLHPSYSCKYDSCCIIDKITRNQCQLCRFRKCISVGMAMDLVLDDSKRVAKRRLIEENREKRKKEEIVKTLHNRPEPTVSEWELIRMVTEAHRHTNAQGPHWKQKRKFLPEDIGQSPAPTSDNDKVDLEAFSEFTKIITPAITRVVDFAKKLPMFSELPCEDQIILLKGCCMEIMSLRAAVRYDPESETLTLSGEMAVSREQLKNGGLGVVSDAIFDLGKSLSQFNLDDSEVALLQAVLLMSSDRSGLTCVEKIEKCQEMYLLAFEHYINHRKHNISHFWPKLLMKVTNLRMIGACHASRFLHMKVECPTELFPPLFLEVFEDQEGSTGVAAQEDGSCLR
Chain of Nuclear receptor subfamily 1 group I member 2 (Mus musculus) (O54915 whole entry, looked up, the tested form may be a part): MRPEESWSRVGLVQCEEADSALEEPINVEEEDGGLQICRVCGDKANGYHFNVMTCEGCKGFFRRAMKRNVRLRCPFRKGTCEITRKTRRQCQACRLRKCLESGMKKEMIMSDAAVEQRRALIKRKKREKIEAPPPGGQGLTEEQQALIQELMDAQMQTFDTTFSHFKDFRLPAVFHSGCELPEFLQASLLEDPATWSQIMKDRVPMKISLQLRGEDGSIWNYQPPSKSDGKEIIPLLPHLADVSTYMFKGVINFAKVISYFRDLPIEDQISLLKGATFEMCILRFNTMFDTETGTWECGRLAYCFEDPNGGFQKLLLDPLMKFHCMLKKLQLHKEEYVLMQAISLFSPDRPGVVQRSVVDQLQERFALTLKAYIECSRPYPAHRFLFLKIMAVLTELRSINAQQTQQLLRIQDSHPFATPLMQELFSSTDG
Chain of chicken Estrogen Receptor (ERa), ESR1 (gene 396099) (P06212 whole entry, looked up, the tested form may be a part): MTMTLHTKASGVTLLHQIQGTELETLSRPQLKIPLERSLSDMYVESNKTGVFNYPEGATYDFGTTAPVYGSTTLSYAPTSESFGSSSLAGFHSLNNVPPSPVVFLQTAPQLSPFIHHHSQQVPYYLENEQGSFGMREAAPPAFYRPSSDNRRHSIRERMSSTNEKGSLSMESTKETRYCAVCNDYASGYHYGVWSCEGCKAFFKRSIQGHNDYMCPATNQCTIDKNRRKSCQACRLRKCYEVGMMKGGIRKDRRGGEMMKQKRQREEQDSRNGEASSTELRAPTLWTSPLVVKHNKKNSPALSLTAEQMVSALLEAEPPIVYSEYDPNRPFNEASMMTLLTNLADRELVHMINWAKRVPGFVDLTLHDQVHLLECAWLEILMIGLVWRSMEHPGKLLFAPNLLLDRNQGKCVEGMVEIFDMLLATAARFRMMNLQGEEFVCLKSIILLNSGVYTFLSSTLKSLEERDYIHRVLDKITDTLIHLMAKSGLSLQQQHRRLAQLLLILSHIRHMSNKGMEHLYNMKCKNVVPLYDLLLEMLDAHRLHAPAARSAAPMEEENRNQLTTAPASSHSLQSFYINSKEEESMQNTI
Chain of Peroxisome proliferator-activated receptor gamma (Homo sapiens) (P37231 whole entry, looked up, the tested form may be a part): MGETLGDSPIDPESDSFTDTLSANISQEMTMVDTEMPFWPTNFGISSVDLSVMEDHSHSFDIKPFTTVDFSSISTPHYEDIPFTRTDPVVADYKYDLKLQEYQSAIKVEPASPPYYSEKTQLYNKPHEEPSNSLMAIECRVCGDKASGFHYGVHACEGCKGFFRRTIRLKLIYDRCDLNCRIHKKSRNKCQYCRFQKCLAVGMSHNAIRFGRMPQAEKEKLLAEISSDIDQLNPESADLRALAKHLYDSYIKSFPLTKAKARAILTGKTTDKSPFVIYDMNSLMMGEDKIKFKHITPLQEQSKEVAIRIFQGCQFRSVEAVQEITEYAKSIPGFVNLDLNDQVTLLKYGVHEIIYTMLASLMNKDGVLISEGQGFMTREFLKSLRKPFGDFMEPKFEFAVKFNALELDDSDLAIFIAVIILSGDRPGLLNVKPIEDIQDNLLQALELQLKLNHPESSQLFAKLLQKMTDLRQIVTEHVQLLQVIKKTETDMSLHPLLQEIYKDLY
Chain of zebrafish Thyroid Hormone Receptor beta (TRb), thrb (gene 30607) (Q9PVE4 whole entry, looked up, the tested form may be a part): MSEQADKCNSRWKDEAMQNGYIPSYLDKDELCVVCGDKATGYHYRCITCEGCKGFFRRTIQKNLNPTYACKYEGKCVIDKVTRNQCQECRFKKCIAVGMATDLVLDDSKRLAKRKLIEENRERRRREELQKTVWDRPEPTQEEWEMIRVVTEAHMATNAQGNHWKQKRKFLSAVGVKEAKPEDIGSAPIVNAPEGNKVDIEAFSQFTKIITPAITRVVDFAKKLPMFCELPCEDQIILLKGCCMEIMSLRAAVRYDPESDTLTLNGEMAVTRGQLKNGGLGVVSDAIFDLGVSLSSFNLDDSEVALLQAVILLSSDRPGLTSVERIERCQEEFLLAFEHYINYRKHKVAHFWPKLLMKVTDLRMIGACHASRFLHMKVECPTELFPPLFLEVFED
Chain of mouse Peroxisome Proliferator-activated Receptor gamma (PPARg), Pparg (gene 19016) (P37238 whole entry, looked up, the tested form may be a part): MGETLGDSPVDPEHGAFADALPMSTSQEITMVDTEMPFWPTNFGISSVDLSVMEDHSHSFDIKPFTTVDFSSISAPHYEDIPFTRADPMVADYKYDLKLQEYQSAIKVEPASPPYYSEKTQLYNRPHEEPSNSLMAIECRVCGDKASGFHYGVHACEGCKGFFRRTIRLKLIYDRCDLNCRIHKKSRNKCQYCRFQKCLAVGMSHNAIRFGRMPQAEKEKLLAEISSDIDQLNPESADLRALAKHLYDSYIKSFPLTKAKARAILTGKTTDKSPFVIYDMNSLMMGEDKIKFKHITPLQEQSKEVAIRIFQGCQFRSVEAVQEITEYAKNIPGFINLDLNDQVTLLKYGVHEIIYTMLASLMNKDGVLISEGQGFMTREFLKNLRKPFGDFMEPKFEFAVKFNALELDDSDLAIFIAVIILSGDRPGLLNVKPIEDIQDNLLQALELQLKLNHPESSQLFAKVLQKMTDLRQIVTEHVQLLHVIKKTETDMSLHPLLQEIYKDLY
Chain of Estrogen receptor (Homo sapiens) (P03372 whole entry, looked up, the tested form may be a part): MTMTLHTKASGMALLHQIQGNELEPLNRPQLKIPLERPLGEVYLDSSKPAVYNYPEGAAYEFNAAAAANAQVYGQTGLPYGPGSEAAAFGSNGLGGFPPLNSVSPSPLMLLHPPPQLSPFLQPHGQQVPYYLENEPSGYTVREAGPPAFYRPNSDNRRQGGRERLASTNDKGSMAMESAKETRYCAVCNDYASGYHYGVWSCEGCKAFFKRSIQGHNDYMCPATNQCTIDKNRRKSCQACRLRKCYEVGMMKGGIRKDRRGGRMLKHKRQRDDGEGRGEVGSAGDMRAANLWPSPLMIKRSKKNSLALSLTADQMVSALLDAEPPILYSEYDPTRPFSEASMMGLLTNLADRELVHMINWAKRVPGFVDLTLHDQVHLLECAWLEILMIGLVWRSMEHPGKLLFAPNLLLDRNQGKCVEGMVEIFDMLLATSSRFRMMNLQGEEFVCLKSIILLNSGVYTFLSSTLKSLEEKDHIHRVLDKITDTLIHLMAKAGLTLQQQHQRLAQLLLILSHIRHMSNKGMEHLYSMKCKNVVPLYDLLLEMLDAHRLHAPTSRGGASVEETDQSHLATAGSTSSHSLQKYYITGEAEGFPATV

What is called AC50 is the concentration giving half of the maximal activity seen. Take `CCOP(=S)(OCC)O/N=C(\C#N)c1ccccc1`: the concentration at half-maximal activity (AC50) in [1] was 6.64 µM (active) and 5.37 µM (active); in [2], 4.38 µM (active); in [3], 17.8 µM (active); in test [5], 19 µM (active) and 8.31 µM (active); in test [6], 16.1 µM (active) and 2.28 µM (active); in test [7], 27.4 µM (active) and 10.3 µM (active). The AC50 is 22.4 µM (active) and 15.5 µM (active) in test [8]; 4.3 µM (active) and 2.37 µM (active) in test [9]. In addition, the molecule was called inactive in test [2], in [3], in [4], in test [10], in test [11] and in test [12]. Besides, the result in test [13] and in test [14] was inactive.
Regarding `COCCl`, the molecule was called inactive in [1], in test [2], in test [3], in [4], in test [15] and in [5]. Besides, the call in test [16], in [6], in [7], in test [8], in [9] and in test [11] was inactive. Besides, the molecule was classed as inactive in test [12]. In addition, the AC50 in test [2] is 34.8 µM (active); in [4], 19.8 µM (active); in test [5], 65.6 µM (active); in test [6], 61.9 µM (active); in test [9], 7.08 µM (active).
On to `CC(O)(CS(=O)(=O)c1ccc(F)cc1)C(=O)Nc1ccc(C#N)c(C(F)(F)F)c1` (stereo not given), for which the result in [1], in test [2], in test [4], in test [5], in test [17] and in [6] was inactive. The molecule was called inactive in [7], in test [8], in test [10], in test [11], in [12] and in test [13]. Besides, the call in test [14] was inactive. The results for the AC50 in test [5], in test [8] and in [9] were 50.4 µM (active), 46.2 µM (active) and 4.25 µM (active), respectively.
